Several values for one entry are separate records, joined by “and”; a condition that tells them apart may be missing. Equal entries are not always repeated. Hit rate of the full screen: of about 16,000 compounds, about 5,700 (36%) were called active. Another 24% or so got no clear call; they are omitted. This is one part of the list. Unmarked numbers belong to inactive results. Calls come from the whole dose curve; as a rule, active = well fitted curve in the direction sought with a large enough effect; inconclusive = small, poorly fitted or top-dose-only effect, or effect the other way; inactive = no such curve, though single readings can be large or run the other way.
These molecules were tested against Cytochrome P450 1A2 (Homo sapiens) (UniProt P05177) (assay: Cytochrome panel assay with activity outcomes). Conditions: recombinant CYP, pro-luciferin dealkylation, luminescence, p450-cyp1a2; series mostly up to 57.1 µM; activity, negative = inhibition: at the top concentration.
% is set by controls: 0 for no effect and ±100 for the full control effect.

Cytochrome P450 1A2 (Homo sapiens), sequence (P05177 whole entry, looked up): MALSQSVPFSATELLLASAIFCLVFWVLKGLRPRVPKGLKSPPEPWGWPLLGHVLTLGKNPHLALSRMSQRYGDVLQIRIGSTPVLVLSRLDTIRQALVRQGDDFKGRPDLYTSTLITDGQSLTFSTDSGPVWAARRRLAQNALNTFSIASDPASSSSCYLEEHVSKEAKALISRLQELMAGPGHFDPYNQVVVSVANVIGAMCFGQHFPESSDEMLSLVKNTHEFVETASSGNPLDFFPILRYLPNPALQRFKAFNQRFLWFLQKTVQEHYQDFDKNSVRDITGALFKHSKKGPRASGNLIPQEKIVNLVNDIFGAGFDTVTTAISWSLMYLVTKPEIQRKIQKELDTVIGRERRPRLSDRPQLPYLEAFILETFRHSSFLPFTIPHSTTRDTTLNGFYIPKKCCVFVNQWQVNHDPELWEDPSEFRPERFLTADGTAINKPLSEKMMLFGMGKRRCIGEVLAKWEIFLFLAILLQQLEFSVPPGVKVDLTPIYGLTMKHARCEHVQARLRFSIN

SMILES	AC50	activity, negative = inhibition
Cc1ccccc1-c1cncnc1Nc1ccc(F)cc1	10000 nM (active)	–
CCCCOc1cc(C[C@@H]2CNC(=O)N2)ccc1OC	10000 nM (active)	–
Cc1ccc2c(c1)N[C@H](c1ccc(C(=O)O)cc1)c1cccn1-2	794 nM (active)	–
CN1CCN(c2ncc3nc(-c4cn(C)c5ccccc45)c(=O)n(CCC#N)c3n2)CC1	15800 nM (active)	–
COCCn1c(=O)c(-c2cccs2)nc2cnc(OC)nc21	2510 nM (active)	–
CCCCCCCCCCCCCCCCCCOC[C@@H](COP(=O)([O-])OCC[N+](C)(C)C)OC	–	7.62%
Brc1ccccc1OCCOCCOc1cccc2cccnc12	2240 nM (active)	–
CC(=O)C=NCC(=O)O	–	0.0576% [at 11.4 µM]
COc1ccccc1-c1nc(NCc2cccs2)c2ccccc2n1	631 nM (active)	–
C[C@@H]1C[C@H]2[C@H]3C[C@@H](F)C4=CC(=O)C=C[C@]4(C)[C@@]3(Cl)[C@@H](O)C[C@@]2(C)[C@@H]1C(=O)COC(=O)C(C)(C)C	–	-13.4% [at 25.6 µM]
COc1ccc2oc(-c3ccc(C)c(NC(=O)CSc4ccc(Cl)cc4)c3)nc2c1	3160 nM (active)	–
CC(=O)CC(=O)[C@@]1(O)CC[C@@H]2[C@@H]3C=C(C)C4=CC(=O)CC[C@@H]4[C@H]3CC[C@]21C	–	-6.66% [at 25.6 µM]
COc1ccccc1C(c1nnnn1C(C)(C)C)N1CCCc2ccccc21 (stereo unspecified)	–	-8.86%
O=C(c1cnccn1)N1CCC[C@@]2(CCN(Cc3nccs3)C2)C1	–	1.25%
CCC(=O)Nc1ccc2c(c1)C(=O)c1ccccc1C2=O	316 nM (active)	–
CCOC(=O)c1cnc(-c2ccccc2)nc1Oc1ccccc1	631 nM (active)	–
COc1ccccc1CNc1nc(-c2ccc3c(c2)OCO3)nc2ccccc12	631 nM (active)	–
O=C(Cc1ccc(Br)cc1)OCC(=O)c1ccc2c(c1)OCCO2	12600 nM (active)	–
CCOc1ccc(N=C2NC(=O)C(CC(=O)O)S2)cc1 (stereo unspecified)	–	-10.5%
N#Cc1cccc(-c2nc(NCc3cccs3)c3ccccc3n2)c1	316 nM (active)	–
CC(=O)NCCNc1nc(-c2ccc(N(C)C)cc2)nc2ccccc12	3160 nM (active)	–
CCN1CCN(S(=O)(=O)c2ccc(Cl)c(C(=O)Nc3nnc(CC(C)C)s3)c2)CC1	–	-22.1%
COc1ccccc1N(CC(=O)NCC1CCCO1)C(=O)CNS(=O)(=O)c1ccc(C)cc1 (stereo unspecified)	–	-5.27%
C[C@H](c1ccccc1)N1C(=O)[C@H]2[C@@H]3[C@H](O)[C@H](O)CC(=O)[C@H]3CC[C@H]2C1=O	–	-6.45% [at 11.4 µM]

SMILES	AC50	activity, negative = inhibition
COC(=O)c1ccc(NC(=O)N2CCC(O)(c3cccnc3)CC2)cc1	–	-13.5%
CC(C)CN=C(N)N=C(N)N	–	-9.85% [at 11.4 µM]
Nc1ccccc1C(=O)/C=C\c1ccc2c(c1)OCO2	–	-4.77% [at 11.4 µM]
Nc1ccccc1Nc1ccccc1	25100 nM (active)	–
COC(=O)[C@@]1(Cc2ccccc2)[C@@H]2C(=CC(=O)[C@H]2CC(=O)C(=O)N(C)C)CN1C(=O)c1ccccc1	–	-12.1%
CC(=O)N1CCC[C@@]2(CCN(c3ccncc3)C2)C1	–	1.12%
O=C(CN1CCCC1)N/N=C/c1ccc(-c2cccc(Cl)c2)o1	8910 nM (active)	–
CC(C)C(=O)Nc1ccc(C(=O)NNC(=O)C(c2ccccc2)c2ccccc2)cc1	–	-16.1%
Cc1noc(C)c1C(=O)N1CCC2(CCCN(C(c3ccccc3)c3ccccc3)C2)CC1	–	-8.2%
CC1(C)CC2(CCO1)OC(=O)CC2C(=O)NCCc1ccccc1 (stereo unspecified)	inactive	–
COC(=O)C/C=C\[C@@H](C)[C@@H](/C=N\O[C@@H](C)CN1CCCc2nc(C)c(C)cc21)NS(=O)(=O)c1ccc(C)cc1	–	-5.78% [at 11.4 µM]
Cc1ccccc1-c1cncnc1NCc1cccs1	3160 nM (active)	–
COc1cccc(-c2cc(N(C)Cc3ccco3)ncn2)c1	794 nM (active)	–
CN(C)CCCn1c2c3ccccc3ccc2c2oc(=O)c3ccccc3c21	316 nM (active)	–
CCCC(C(=O)OCCN(CC)CC)(c1ccccc1)c1ccccc1	–	-7.7%
Cc1noc(NS(=O)(=O)c2ccc(NC(=O)CC34CC5CC(CC(Br)(C5)C3)C4)cc2)c1C	–	0.211%
O=C(c1csnn1)N1CCC2(CC1)CN(c1ccncc1)C2	–	1.41%
CCC(=O)Nc1cccc(-c2nnc(-c3cccc(NC(=O)CC)c3)o2)c1	–	-3.41%
Cc1cccc(CNc2ncncc2-c2ccc3c(c2)OCO3)c1	126 nM (active)	–
Cc1cnc(CNc2nc(-c3ccccc3Cl)nc3ccccc23)cn1	6310 nM (active)	–
CCC1CCCCN1Cc1cc(OC)c(O)c([N+](=O)[O-])c1 (stereo unspecified)	–	-1.7%
COc1ccc(NC(=S)Nc2ncccc2C)c(OC)c1	1120 nM (active)	–
C/C(CCN1CCCc2nc(C)c(C)cc21)=N\OC[C@@H](C)[C@H](OCc1ccccc1)C(C)C	–	-3.05% [at 11.4 µM]
Clc1ccccc1-c1cc(NCc2cccnc2)ncn1	3160 nM (active)	–

SMILES	AC50	activity, negative = inhibition
Cn1cc(C2=C(c3ccc(Cl)cc3Cl)C(=O)NC2=O)c2ccccc21	3160 nM (active)	–
CO[C@@H]1COC(=O)[C@H](Cc2ccccc2)NC(=O)C/C=C\[C@@H](C)[C@H](OC)COC(=O)[C@@H](C)NC(=O)C/C=C\[C@H]1C	–	-3.56% [at 11.4 µM] and 1.16% [at 11.4 µM]
Fc1ccc(CSc2nnc(-c3cc4c(s3)-c3ccccc3CC4)o2)cc1	2240 nM (active)	–
O=C(Nc1ccc(Cl)cc1)OCc1cc(-c2ccccc2Cl)on1	447 nM (active)	–
O=C(Nc1ccccc1)N1CCC2(CC1)CCN(C(=O)c1csnn1)CC2	–	-12.3%
CC1(CCC(=O)OC2CCCCC2)OCCO1	–	-7.12% [at 11.4 µM]
O=C(c1ccncc1)N1CCC2(CCN(Cc3ccncc3)CC2)CC1	–	-7.78%
N[C@@H]1[C@@H]2[C@@H]3C[C@H]4N(CC[C@@]14C(=O)C(=O)O)CC3=CCO[C@@H]2CC(=O)O	–	-16.1% [at 11.4 µM]
O=C1CCCc2ccccc2N1Cc1ccccc1Cl	14100 nM (active)	–
COCOc1ccc(Br)cc1C(=O)[C@H]1O[C@H]1c1cccc(OC)c1	–	-9.07% [at 11.4 µM]
Clc1ccc2[nH]cc(-c3nnnn3-c3ccccc3)c2c1	7940 nM (active)	–
CC(=O)Nc1ccc(S(=O)(=O)NCC2CCC(C(=O)N3CCN(c4ccccn4)CC3)CC2)cc1 (stereo unspecified)	–	-14.1%
NC(=O)c1ccc(NC(=O)C2CCCO2)cc1 (stereo unspecified)	–	-0.873%
O=C(Nc1ccccc1)N1CCC2(CC1)CCN(C(=O)c1cnccn1)CC2	–	-20.1%
Cc1cccc(N(CC(=O)NCCSCc2ccco2)S(=O)(=O)c2ccccc2)c1	–	-3.73%
S=c1nc[nH]c2c1ncn2Cc1ccco1	–	-16.3% [at 11.4 µM]
COc1ccc(/C(O)=C2\C(=O)C(=O)N(c3cc(C)on3)C2c2ccc(OC)c(OC)c2)cc1OC (stereo unspecified)	–	-1.53%
Cn1c(=NC(=O)CCl)sc2ccccc21	2240 nM (active)	–
CCNc1ncc2ncc(=O)n(C[C@H]3CCCO3)c2n1	10000 nM (active)	–
CCSc1nc2sc3c(c2c(=O)[nH]1)CC(C)(CC)OC3 (stereo unspecified)	–	-26.5%
Cc1ccc(C2/C(=C(/O)c3ccc(Cl)cc3)C(=O)C(=O)N2CC2CCCO2)o1 (stereo unspecified)	–	-8.98%
Cc1cc([N+](=O)[O-])c(C)c(Br)c1C	1000 nM (active)	–
CN(Cc1ccco1)c1ncnc2ccc(-c3cccnc3)cc12	316 nM (active)	–
CCOC(=O)C(=CNCC(=O)O)C(=O)OCC	–	12.3%

SMILES	AC50	activity, negative = inhibition
C[C@]1(c2ccccc2)O[C@@H]2C[C@@H]3[C@@H]4CCC5=CC(=O)C=C[C@@]5(C)[C@]4(F)[C@H](O)C[C@]3(C)[C@@]2(C(=O)CO)O1	–	-16.4% [at 2.29 µM]
CCN1C(=O)[C@H]2[C@H]3[C@H](O)[C@H](O)C/C(=N/OCC(C)C)[C@H]3CC[C@@H]2C1=O	–	-1.29% [at 11.4 µM]
CN1CCCC2(CCN(C(=O)c3cc(C(F)(F)F)cc(C(F)(F)F)c3)CC2)C1	–	-18%
O=C(NCc1cccnc1)c1sc2cc(Cl)ccc2c1Cl	1000 nM (active)	–
C=CCn1c(SCC)nc2sc3c(c2c1=O)CCc1ccccc1-3	1780 nM (active)	–
COC(=O)C(NC(=O)c1ccc(F)cc1)(Nc1ncc(S(=O)(=O)c2ccc([N+](=O)[O-])cc2)s1)C(F)(F)F (stereo unspecified)	–	-16.5%
COC(=O)c1cccc(C(=O)Nc2ccc(C)cc2)n1	1000 nM (active)	–
CCOC(=O)c1sc(NC(=O)CSc2nc(C)cc(C)c2C#N)c(C#N)c1C	–	-28.8%
CC(C)(C)OC(=O)[C@H]([C@@H]1N[C@@H](C(=O)O)C(C)(C)S1)N1C(=O)c2ccccc2C1=O	–	-1.41% [at 2.29 µM]
Cc1cc(SC(C)C(=O)Nc2c(C)n(C)n(-c3ccccc3)c2=O)nc2ccccc12 (stereo unspecified)	1000 nM (active)	–
Cc1ccccc1-c1cncnc1Nc1ccccc1	15800 nM (active)	–
COc1ccccc1NC(=O)Nc1nnc(-c2ccco2)s1	2000 nM (active)	–
Cn1ccnc1C[C@@](C)(O)c1ccccc1	–	-14.2% [at 11.4 µM]
N#CCCn1c(=O)c(-c2cc(F)cc(F)c2)nc2cnc(Oc3ccccc3)nc21	2000 nM (active)	–
COc1ccc(-c2nsc3c(N4CCCCC4)ncnc23)cc1	2820 nM (active)	–
COCCN=C1Sc2nc3c(C)cccc3cc2CN1Cc1ccco1	631 nM (active)	–
FC(F)(F)c1cc(CN2CCC3(CCNCC3)CC2)cc(C(F)(F)F)c1	–	-9.83%
COc1cc(OC)c(C#N)c(S(=O)(=O)Cc2ccccc2)c1	15800 nM (active)	–
O=c1cnc2cnc(Nc3ccccc3)nc2n1C1CC1	631 nM (active)	–
Cc1nc2cnc(Nc3ccccc3)nc2n(C2CC2)c1=O	1000 nM (active)	–
Nc1ncnc2nn([C@H]3O[C@@H](CO)[C@@H](O)[C@H]3O)nc12	–	-11.4% [at 11.4 µM]
COc1ccccc1CN1CCC2(CC1)CCN(C(C)=O)CC2	–	13.1%
COc1ccc(-c2cc(C(F)(F)F)nc(N3CCCCC3)n2)cc1OC	631 nM (active)	–
COC(=O)c1[nH]c2cc(OC)ccc2c1NC(=O)c1ccc2c(c1)OCO2	2510 nM (active)	–

From PubChem BioAssay AID1851 (National Center for Advancing Translational Sciences (NCATS), 2009)
